From PubChem BioAssay (EPA / NIEHS)
Activity calls are given as the source filed them. Rule for the calls: active = hit-call score of the fitted dose curve at least 0.9, where 1 is the maximum; inactive = score below 0.9.

assay: APR_HepG2_MicrotubuleCSK_1hr: Apredica 1-hour HepG2 Assay for Microtubule CSK Stabilty (AID 2282669); conditions: HepG2 microtubule cytoskeleton imaging, actives raise or lower the signal
Procedure: APR_HepG2_1hr is a cell-based, multiplexed-readout assay that uses HepG2, a human liver cell line, with measurements taken at 1 hour after chemical dosing in a 384-well plate.APR_HepG2_MicrotubuleCSK_1hr is one of 10 assay component(s) measured or calculated from the APR_HepG2_1hr assay. It is designed to make measurements of protein conformation, a form of conformation reporter, as detected with fluorescence intensity signals by HCS Fluorescent Imaging technology.Data from the assay component APR_HepG2_MicrotubuleCSK_1hr was analyzed into 1 assay endpoint. This assay endpoint, APR_HepG2_MicrotubuleCSK_1hr, was analyzed with bidirectional fitting relative to DMSO as the negative control and baseline of activity. Using a type of conformation reporter, measures of protein for gain or loss-of-signal activity can be used to understand the signaling at the cellular-level. Furthermore, this assay endpoint can be referred to as a primary readout, because this assay has produced multiple assay endpoints where this one serves a signaling function. To generalize the intended target to other relatable targets, this assay endpoint is annotated to the cell morphology intended target family, where the subfamily is cell conformation.
Cells were treated with dimethyl sulfoxide (DMSO) as a solvent control at a final concentration of 0.5% v/v or with compounds in DMSO with a resulting final DMSO concentration of 0.5% v/v. Compound treatment was done at concentrations of 0.39, 0.78, 1.56, 3.12, 6.24, 12.5, 25, 50, 100, and 200 uM in duplicate on each plate. Cells were treated with compounds for 1, 24, or 72 hr. Carbonyl […] m-chloro-phenylhydrazone (CCCP) and taxol were used as positive controls for mitochondrial function and cytoskeletal stability, respectively; DMSO served as the negative control for this experiment. Cells were fixed by the direct addition of 50 uL formaldehyde in Hank's Balanced Salt Solution (HBSS) to a final concentration of 3.7%. After incubation in the fixation medium for 30 min at room temperature (293-298 K), cells were rinsed twice with HBSS and treated with cell permeabilization buffer (16 uL of 0.5% Triton X-100) for 10 min at room temperature (293-298 K) before labeling. For mitochondrial membrane potential and mitochondrial measurements, pre-fixed cells were incubated with 50 uL of MitoTracker Red CMXRos (Invitrogen) at a concentration of 250 nM for 30 min before fixation. In the remaining cases, post-fixed cells were labeled by incubation with a multiplexed mixture of primary antibodies in HBSS for 60 min at room temperature (293-298 K) to detect immunoreactivity of c-Jun (1:500), phospho-histone H3 (1:100), phospho-histone H2A.x (1:200), p53 (1:400), alpha-tubulin (1:200) and Hoechst 33342 (2 ug/mL). Cells were labeled for multiplexed imaging on two separate plates: a) Hoechst 33342, MitoTracker Red, phospho-histone H3, and alpha-tubulin, and b) Hoechst 33342, phospho-histone H2A.x, and c-Jun. A final rinse with HBSS (50 uL) was performed before analysis. The primary and secondary antibodies for the proteins were phospho-histone H3 (rabbit anti-phospho-histone H3 and FITC-donkey anti-rabbit IgG), phospho-histone H2A.x (mouse anti-phospho-histone H2A.x and FITC-donkey anti-mouse IgG), c-Jun (rabbit anti-phospho-c-Jun and Cy3-donkey anti-rabbit IgG), p53 (sheep anti-p53 and Cy5-donkey anti-sheep IgG), alpha-tubulin (mouse anti-alpha-tubulin and Cy5-donkey anti-mouse IgG). These antibodies are available as the CellCiphr HepG2 assay kit (Millipore).Digital images of each well were captured using a Cellomics ArrayScan VTI (Thermo Scientific Cellomics) (0.8 NA objective, 0.63x optical coupler, and XF-93 filter set) at 20x magnification. The images were acquired using the autofocus feature of the ArrayScan instrument, which entails the following steps. First, the camera focuses on channel 1 (Hoechst 33342), where nuclei are identified. Second, a Z offset of 1 um is used for capturing mitochondria (MitoTracker Red). […]

Q: For Nc1c(Cl)cc([N+](=O)[O-])cc1Cl, which outcome is on record?
A: The outcome was “inactive”.

Q: Which outcome does the source give for CN1COCN(Cc2cnc(Cl)s2)C1=N[N+](=O)[O-] here?
A: Its outcome is “inactive”.

Q: For CCOP(=O)(SC(C)CC)N1CCSC1=O (stereo not given), which outcome is on record?
A: Its outcome is “inactive”.

Q: With CSc1nc(NC(C)C)nc(NC(C)C)n1 as the compound, how does the outcome read?
A: The outcome was “inactive”.

Q: For C=C(C)[C@H]1Cc2c(ccc3c2O[C@@H]2COc4cc(OC)c(OC)cc4[C@@H]2C3=O)O1, which AC50 is on record?
A: Its AC50 is 4.74 µM (active).

Q: For CCOP(=S)(OCC)Oc1ccc([N+](=O)[O-])cc1, which outcome is on record?
A: Its outcome is “inactive”.

Q: With CN(C)NC(=O)CCC(=O)O as the compound, how does the outcome read?
A: The outcome was “inactive”.

Q: Which outcome does the source give for COc1cccc(C(=O)NN(C(=O)c2cc(C)cc(C)c2)C(C)(C)C)c1C here?
A: Its outcome is “inactive”.

Q: For CC(Oc1cccc(Cl)c1)C(=O)O (stereo not given), which outcome is on record?
A: The outcome was “inactive”.

Q: With O=[N+]([O-])c1cc(C(F)(F)F)c(Cl)c([N+](=O)[O-])c1Nc1ncc(C(F)(F)F)cc1Cl as the compound, how does the outcome read?
A: Its outcome is “inactive”.

Q: For N#CSCSC#N, which outcome is on record?
A: The outcome was “inactive”.

Q: With CCC(=O)Nc1ccc(Cl)c(Cl)c1 as the compound, how does the outcome read?
A: Its outcome is “inactive”.

Q: Which outcome does the source give for COP(=O)(OC)OC(Br)C(Cl)(Cl)Br (stereo not given) here?
A: Its outcome is “inactive”.

Q: For CC(COc1ccc(Oc2ccccc2)cc1)Oc1ccccn1 (stereo not given), which outcome is on record?
A: Its outcome is “inactive”.

Q: With CC1(C(=O)Nc2ccc(O)c(Cl)c2Cl)CCCCC1 as the compound, how does the outcome read?
A: Its outcome is “inactive”.

Q: With COc1ccc(C(=CC(=O)N2CCOCC2)c2ccc(Cl)cc2)cc1OC as the compound, how does the outcome read?
A: The outcome was “inactive”.

Q: Which outcome does the source give for CCc1cccc(C)c1N(C(=O)CCl)C(C)COC (stereo not given) here?
A: The outcome was “inactive”.

Q: For CN(C)C(=O)Nc1cccc(C(F)(F)F)c1, which outcome is on record?
A: Its outcome is “inactive”.

Q: With CSc1nnc(C(C)(C)C)c(=O)n1N as the compound, how does the outcome read?
A: Its outcome is “inactive”.

Q: For CCc1cccc(CC)c1N(COC)C(=O)CCl, which outcome is on record?
A: Its outcome is “inactive”.

Q: For CCNc1nc(Cl)nc(NC(C)(C)C#N)n1, which outcome is on record?
A: The outcome was “inactive”.

Q: With COP(=O)(OC)SCn1c(=O)oc2cc(Cl)cnc21 as the compound, how does the outcome read?
A: The outcome was “inactive”.

Q: With CCCSP(=O)(OCC)SCCC as the compound, how does the outcome read?
A: The outcome was “inactive”.

Q: With C[Si](Cn1cncn1)(c1ccc(F)cc1)c1ccc(F)cc1 as the compound, how does the outcome read?
A: Its outcome is “inactive”.

Q: For CC[C@H](C)[C@H]1O[C@]2(C=C[C@@H]1C)C[C@@H]1C[C@@H](C/C=C(\C)[C@@H](O[C@H]3C[C@H](OC)[C@@H](O[C@H]4C[C@H](OC)[C@@H](NC)[C@H](C)O4)[C@H](C)O3)[C@@H](C)/C=C/C=C3\CO[C@@H]4[C@H](O)C(C)=C[C@@H](C(=O)O1)[C@]34O)O2, which outcome is on record?
A: The outcome was “inactive”.

Q: With S=C1NCCN1 as the compound, how does the outcome read?
A: The outcome was “inactive”.

Q: Which outcome does the source give for CCC(=NOC/C=C/Cl)C1=C(O)CC(C2CCOCC2)CC1=O (stereo not given) here?
A: The outcome was “inactive”.

Q: Which outcome does the source give for CCOP(=S)(OCC)OC(Cl)C(Cl)(Cl)Cl (stereo not given) here?
A: The outcome was “inactive”.

Q: Which outcome does the source give for CNc1cnn(-c2cccc(C(F)(F)F)c2)c(=O)c1Cl here?
A: Its outcome is “inactive”.

Q: With CNC(=O)ON=C(SC)C(=O)N(C)C as the compound, how does the outcome read?
A: The outcome was “inactive”.

Q: For CC1=NNC(=O)N(/N=C/c2cccnc2)C1, which outcome is on record?
A: Its outcome is “inactive”.

Q: Which outcome does the source give for C#CCC1=C(C)C(OC(=O)C2C(C=C(C)C)C2(C)C)CC1=O (stereo not given) here?
A: Its outcome is “inactive”.

Q: Which outcome does the source give for C[N+]1(C)CCCCC1 here?
A: Its outcome is “inactive”.

Q: Which outcome does the source give for CCC(CC)Nc1c([N+](=O)[O-])cc(C)c(C)c1[N+](=O)[O-] here?
A: The outcome was “inactive”.

Q: For CCCOCC(=Nc1ccc(Cl)cc1C(F)(F)F)n1ccnc1, which outcome is on record?
A: The outcome was “inactive”.

Q: For CCCCOC(=O)[C@@H](C)Oc1ccc(Oc2ccc(C#N)cc2F)cc1, which outcome is on record?
A: The outcome was “inactive”.

Q: Which outcome does the source give for Nc1nc(N)nc(NC2CC2)n1 here?
A: Its outcome is “inactive”.

Q: Which outcome does the source give for O=C(O)c1cc(Oc2ccc(C(F)(F)F)cc2Cl)ccc1[N+](=O)[O-] here?
A: The outcome was “inactive”.

Q: With CCc1cnc(C2=NC(C)(C(C)C)C(=O)N2)c(C(=O)O)c1 (stereo not given) as the compound, how does the outcome read?
A: The outcome was “inactive”.

Q: With CON=C(C(=O)OC)c1ccccc1CON=C(C)c1cccc(C(F)(F)F)c1 as the compound, how does the outcome read?
A: The outcome was “inactive”.
